Results filed as inconclusive are left out. Unmarked numbers belong to inactive results. The source made the active and inactive calls. Calls come from the whole dose curve; as a rule, active = well fitted curve in the direction sought with a large enough effect; inconclusive = small, poorly fitted or top-dose-only effect, or another doubt; inactive = no such curve, though single readings can be large; an effect the other way counts as inactive or inconclusive.

Chain of Luciferin 4-monooxygenase (Photinus pyralis) (P08659 whole entry, looked up): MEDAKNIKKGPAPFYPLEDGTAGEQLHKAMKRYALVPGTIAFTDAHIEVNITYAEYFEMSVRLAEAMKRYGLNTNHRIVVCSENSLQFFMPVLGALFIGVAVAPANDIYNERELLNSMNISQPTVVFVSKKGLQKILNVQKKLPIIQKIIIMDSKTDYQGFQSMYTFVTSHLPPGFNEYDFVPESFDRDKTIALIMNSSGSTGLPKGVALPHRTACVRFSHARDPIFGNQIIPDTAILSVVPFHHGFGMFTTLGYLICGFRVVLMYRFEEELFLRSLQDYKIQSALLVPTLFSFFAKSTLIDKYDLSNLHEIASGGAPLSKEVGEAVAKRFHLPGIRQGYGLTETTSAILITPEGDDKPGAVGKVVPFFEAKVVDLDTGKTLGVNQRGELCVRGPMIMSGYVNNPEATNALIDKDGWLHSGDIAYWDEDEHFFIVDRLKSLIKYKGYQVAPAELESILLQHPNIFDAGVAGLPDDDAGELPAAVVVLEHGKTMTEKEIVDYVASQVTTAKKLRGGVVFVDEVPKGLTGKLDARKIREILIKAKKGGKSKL

The first assay addresses Luciferin 4-monooxygenase (Photinus pyralis) (UniProt P08659). In words: Biochemical firefly luciferase enzyme assay for NPC (AID 624030).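 Note: purified P. pyralis luciferase at 10 nM with luciferin and ATP substrate; 0% = DMSO and -100% = full luciferase inhibition by PTC124 control; nearly all actives have a fitted effect of over 70% in size.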 As to conditions: purified P. pyralis luciferase, luminescence, 5 min; series mostly up to 58.6 µM; activity change, negative = inhibition: at the top concentration. The method, boiled down:
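Direct inhibition of firefly luciferase enzyme (10 nM final, 50 mM Tris Acetate) assessed by luminescence within 5 minutes. Percent activity scaled between DMSO and PTC124 positive control, with concentration-effect curves classified by fit quality and response.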
With `CCn1cc(C(=O)O)c(=O)c2cc(F)c(N3CCN(C)CC3)cc21`, the “activity change, negative = inhibition” value is 5.31%.
On to `COc1ccc(C(=O)CC(=O)c2ccc(C(C)(C)C)cc2)cc1`, for which the “activity change, negative = inhibition” value is -2.59%.
For `CN1CCCC(n2nc(Cc3ccc(Cl)cc3)c3ccccc3c2=O)CC1` (stereo unspecified), the “activity change, negative = inhibition” value is 4.52%.
As for `CCCOc1ccc(C(=O)OCCN(CC)CC)cc1N`, the “activity change, negative = inhibition” value was 0.715%.
Take `Cc1c(-c2ccc(O)cc2)n(Cc2ccc(OCCN3CCCCCC3)cc2)c2ccc(O)cc12`: the “activity change, negative = inhibition” value was 2.34%.
The same measure, in the same setting: under `CCCc1cc(C(N)=S)ccn1` stands 1.87%; under `O=C(O)CSCC(=O)NC1CCSC1=O` (stereo unspecified), -0.623%; under `CN(C)CCc1c[nH]c2ccc(CS(=O)(=O)N3CCCC3)cc12`, 0.453%.
As to `NC1(c2ccc(-c3nc4ccn5c(=O)[nH]nc5c4cc3-c3ccccc3)cc2)CCC1`, the “activity change, negative = inhibition” value was 0.933%.
For `COc1cc2c(Nc3ccc(Br)cc3F)ncnc2cc1OCC1CCN(C)CC1`, the “activity change, negative = inhibition” value is 10.7%.
As for `Cc1cccc(Nc2ccncc2S(=O)(=O)NC(=O)NC(C)C)c1`, the “activity change, negative = inhibition” value is -0.0208% [at 24.9 µM].
For `C1CCC(C(CC2CCCCN2)C2CCCCC2)CC1` (stereo unspecified), the “activity change, negative = inhibition” value is 10.7%.
In the case of `Cc1nnc(C(=O)NC(C)(C)c2nc(C(=O)NCc3ccc(F)cc3)c(O)c(=O)n2C)o1`, the “activity change, negative = inhibition” value was 1.56%.
Regarding `CCN(CC)CCn1c(=O)c(Cc2ccc(OC)cc2)nc2ccccc21`, the “activity change, negative = inhibition” value was -1.28%.
Consider `CC1=CC(=O)c2ccccc2C1=O`, for which the “activity change, negative = inhibition” value is -2.03%.
For `CNS(=O)(=O)CCc1ccc2[nH]cc(C3CCN(C)CC3)c2c1`, the “activity change, negative = inhibition” value is 0.389%.
In the case of `CNC1CCCN(c2c(F)cc3c(=O)c(C(=O)O)cn(C4CC4)c3c2OC)C1` (stereo unspecified), the “activity change, negative = inhibition” value is -3.52%.
In the case of `Cc1cccc(N(C)C(=S)Oc2ccc3ccccc3c2)c1`, the “activity change, negative = inhibition” value was -9.86% [at 24.9 µM].
On to `CCCCCCNC(=O)n1cc(F)c(=O)[nH]c1=O`, for which the “activity change, negative = inhibition” value is -0.269%.
As to `COc1cc(NCc2ccc3nc(N)nc(N)c3c2C)cc(OC)c1OC`, the “activity change, negative = inhibition” value was -6.08%.
Regarding `CNCC[C@H](Oc1cccc2ccccc12)c1cccs1`, the “activity change, negative = inhibition” value was 13.5%.
Same read-out and setting: next, `COc1cc([C@@H]2c3cc4c(cc3[C@H](O)[C@H]3COC(=O)[C@H]23)OCO4)cc(OC)c1OC`: -0.177%; `CCCCc1oc2ccc(NS(C)(=O)=O)cc2c1C(=O)c1ccc(OCCCN(CCCC)CCCC)cc1`: 4.24%.
As for `CC(C)(C)C(=O)OCOP(=O)(COCCn1cnc2c(N)ncnc21)OCOC(=O)C(C)(C)C`, the “activity change, negative = inhibition” value was -10.8%.
Still for that read-out and setting: next, `CC(C)OC(=O)OCOP(=O)(CO[C@H](C)Cn1cnc2c(N)ncnc21)OCOC(=O)OC(C)C`: -3.6%; `COC(=O)Nc1nc2ccc(S(=O)c3ccccc3)cc2[nH]1` (stereo unspecified): -10.9%; `CC(C)C[C@H](NC(=O)[C@H](CCc1ccccc1)NC(=O)CN1CCOCC1)C(=O)N[C@@H](Cc1ccccc1)C(=O)N[C@@H](CC(C)C)C(=O)[C@@]1(C)CO1`: -1.9%.
In the case of `NCCCC(O)(P(=O)(O)O)P(=O)(O)O`, the “activity change, negative = inhibition” value is 4.11%.

Test system in the next assay: not listed separately
Nature of the assay: S16 Schwann cell viability assay (CellTiter-Glo assay) (AID 624031).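 For activity change, negative = cytotoxicity: native untransfected S16 rat Schwann cells; plate controls were DMSO-treated cells for no effect and cell-free wells for full effect.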 Note: nearly all actives have a fitted effect of over 70% in size. Note: potency is the fitted concentration of half-maximal effect. The note with it: S16 rat Schwann cells viability, 24 h; series mostly up to 57.5 µM; activity change, negative = cytotoxicity: at the top concentration. The essentials:
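Cells were seeded at 500-750 per well in phenol red-free DMEM with 10% FBS and left overnight. Compounds or DMSO were pinned in, incubation ran 24 h at 37 °C/5% CO2, then CellTiter-Glo reagent was added and luminescence measured.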
Background: ATP-based viability assays read luminescence as a measure of living cells.
Regarding `CCn1cc(C(=O)O)c(=O)c2cc(F)c(N3CCN(C)CC3)cc21`, the “activity change, negative = cytotoxicity” value was 0%.
Consider `COc1ccc(C(=O)CC(=O)c2ccc(C(C)(C)C)cc2)cc1`, for which the “activity change, negative = cytotoxicity” value is 9.42%.
`CCCc1cc(C(N)=S)ccn1`: the “activity change, negative = cytotoxicity” value is -13.4%.
On to `O=C(O)c1cn(C2CC2)c2cc(N3CCNCC3)c(F)cc2c1=O`, for which the “activity change, negative = cytotoxicity” value is 10% [at 25.7 µM].
`CN(C)CCc1c[nH]c2ccc(CS(=O)(=O)N3CCCC3)cc12`: the “activity change, negative = cytotoxicity” value is -5.29%.
As to `COc1cc2c(Nc3ccc(Br)cc3F)ncnc2cc1OCC1CCN(C)CC1`, the Potency is 20.3 µM (active).
Take `Cc1cccc(Nc2ccncc2S(=O)(=O)NC(=O)NC(C)C)c1`: the “activity change, negative = cytotoxicity” value was 0.687% [at 25.7 µM].
With `C1CCC(C(CC2CCCCN2)C2CCCCC2)CC1` (stereo unspecified), the Potency is 18.1 µM (active).
Consider `CC1=CC(=O)c2ccccc2C1=O`, for which the Potency is 14.4 µM (active).
Consider `CNC1CCCN(c2c(F)cc3c(=O)c(C(=O)O)cn(C4CC4)c3c2OC)C1` (stereo unspecified), for which the “activity change, negative = cytotoxicity” value was 4.17%.
The same measure, in the same setting: under `Cc1cccc(N(C)C(=S)Oc2ccc3ccccc3c2)c1` stands -0.488% [at 25.7 µM].
With `CCCCCCNC(=O)n1cc(F)c(=O)[nH]c1=O`, the “activity change, negative = cytotoxicity” value was -10.6%.
Take `COc1cc(NCc2ccc3nc(N)nc(N)c3c2C)cc(OC)c1OC`: the Potency was 28.7 µM (active).
Consider `CNCC[C@H](Oc1cccc2ccccc12)c1cccs1`, for which the Potency is 16.1 µM (active).
For the compound `COc1cc([C@@H]2c3cc4c(cc3[C@H](O)[C@H]3COC(=O)[C@H]23)OCO4)cc(OC)c1OC`, the “activity change, negative = cytotoxicity” value was 5.11%.
In the case of `CC(C)(C)C(=O)OCOP(=O)(COCCn1cnc2c(N)ncnc21)OCOC(=O)C(C)(C)C`, the “activity change, negative = cytotoxicity” value is 0.165%.
Still for that read-out and setting: next, `CCOc1cc(N)c(Cl)cc1C(=O)NCC1CN(Cc2ccc(F)cc2)CCO1` (stereo unspecified): -4.79%.
Regarding `NCCCC(O)(P(=O)(O)O)P(=O)(O)O`, the “activity change, negative = cytotoxicity” value is 8.9%.

Test system in the next assay: not listed separately
Nature of the assay: S16 Schwann cell PMP22 intronic element firefly luciferase assay (AID 624032).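 For activity change, negative = inhibition: plate controls were DMSO for no effect and PTC124 positive control mean for full effect.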 Note: nearly all actives have a fitted effect of over 30% in size. Note: potency is the fitted concentration of half-maximal effect. As to conditions: S16 rat Schwann cells, PMP22 element FLuc, 24 h; series mostly up to 57.5 µM; activity change, negative = inhibition: at the top concentration. The essentials: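 Luciferase reporter of PMP22 intronic-element expression in stably transfected S16 rat Schwann cells, read by ONE-Glo luminescence after 24 h compound exposure at 37 C. Activity scaled between DMSO (0%) and positive-control PTC124; concentration-effect curves quality-classified.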
For the compound `CCn1cc(C(=O)O)c(=O)c2cc(F)c(N3CCN(C)CC3)cc21`, the “activity change, negative = inhibition” value is 42.8%.
Regarding `COc1ccc(C(=O)CC(=O)c2ccc(C(C)(C)C)cc2)cc1`, the “activity change, negative = inhibition” value was -23.1%.
In the case of `CCCc1cc(C(N)=S)ccn1`, the “activity change, negative = inhibition” value is -13.7%.
Regarding `O=C(O)c1cn(C2CC2)c2cc(N3CCNCC3)c(F)cc2c1=O`, the “activity change, negative = inhibition” value was 23% [at 25.7 µM].
Same read-out and setting: next, `CN(C)CCc1c[nH]c2ccc(CS(=O)(=O)N3CCCC3)cc12`: -13%.
Consider `COc1cc2c(Nc3ccc(Br)cc3F)ncnc2cc1OCC1CCN(C)CC1`, for which the Potency was 9.07 µM (active).
For `Cc1cccc(Nc2ccncc2S(=O)(=O)NC(=O)NC(C)C)c1`, the “activity change, negative = inhibition” value is -10.5% [at 25.7 µM].
Turning to `C1CCC(C(CC2CCCCN2)C2CCCCC2)CC1` (stereo unspecified), the Potency is 32.2 µM (active).
On to `CC1=CC(=O)c2ccccc2C1=O`, for which the Potency was 22.8 µM (active).
With `CNC1CCCN(c2c(F)cc3c(=O)c(C(=O)O)cn(C4CC4)c3c2OC)C1` (stereo unspecified), the “activity change, negative = inhibition” value is 16.4%.
Same read-out and setting: next, `Cc1cccc(N(C)C(=S)Oc2ccc3ccccc3c2)c1`: 59.6% [at 25.7 µM].
Turning to `CCCCCCNC(=O)n1cc(F)c(=O)[nH]c1=O`, the “activity change, negative = inhibition” value was -3.51%.
For `COc1cc(NCc2ccc3nc(N)nc(N)c3c2C)cc(OC)c1OC`, the Potency is 0.455 µM (active).
On to `CCOc1cc(N)c(Cl)cc1C(=O)NCC1CN(Cc2ccc(F)cc2)CCO1` (stereo unspecified), for which the “activity change, negative = inhibition” value is -0.33%.
In the case of `NCCCC(O)(P(=O)(O)O)P(=O)(O)O`, the “activity change, negative = inhibition” value was 7.25%.

These data come from PubChem BioAssay (NCATS).
